High-throughput results from PubChem BioAssay.
An excerpt weighted towards active compounds, which were near 5% of everything screened.
TbPYK inhibitor: qHTS of Trypanosoma Brucei Inhibitors; 0.12% of 410,000 active; TbPYK enzyme, Kinase-Glo Plus ATP luminescence, 45 min; pyruvate kinase (Trypanosoma brucei), Q57TT1; Potency, µM (doses to about 76.8 µM), hits mostly inhibitors; note: nearly all actives have a fitted effect of over 50% in size
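Glycolytic pyruvate kinase of T. brucei was incubated with substrate, test compound and 130 uM ADP for 45 minutes at room temperature. Luminescent Kinase-Glo Plus signal was measured after 10 minutes.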
LmPK inh: qHTS Assay for Inhibitors of Leishmania Mexicana Pyruvate Kinase (LmPK); Q27686; purified LmPK, Kinase-Glo ATP luminescence, 1 h; Potency, µM (highest dose often 57.5 µM), usual class: inhibitors; 0.37% of 290,000 active; AID 1721, 2009
Target sequence (Q27686 whole entry, looked up): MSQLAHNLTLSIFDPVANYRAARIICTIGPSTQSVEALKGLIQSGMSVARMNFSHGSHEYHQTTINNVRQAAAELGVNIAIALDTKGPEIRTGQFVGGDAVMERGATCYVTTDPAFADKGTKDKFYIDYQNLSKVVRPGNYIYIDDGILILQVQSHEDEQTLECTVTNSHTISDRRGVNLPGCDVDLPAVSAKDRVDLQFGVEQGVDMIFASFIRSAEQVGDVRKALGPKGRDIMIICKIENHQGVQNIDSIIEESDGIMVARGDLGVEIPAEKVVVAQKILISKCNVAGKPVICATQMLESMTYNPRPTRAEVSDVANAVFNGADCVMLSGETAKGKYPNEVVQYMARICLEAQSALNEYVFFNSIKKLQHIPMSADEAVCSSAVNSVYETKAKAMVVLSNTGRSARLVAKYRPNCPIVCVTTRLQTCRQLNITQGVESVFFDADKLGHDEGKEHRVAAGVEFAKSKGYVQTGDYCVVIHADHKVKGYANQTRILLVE
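Screened at intermediate enzyme activity to detect both inhibitors and activators: LmPK at 0.1 nM, with a 0.5 nM enzyme column as activation reference. PEP 0.5 mM, ADP 0.1 mM; ATP detected by luminescence after 1 h.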
VACV Venus inh: qHTS for Stage-Specific Inhibitors of Vaccinia Orthopoxvirus: Venus Reporter Primary qHTS. Vaccinia virus Venus reporter expression, fluorescence. Potency, µM (doses to about 36.5 µM), usual class: inhibitors. 0.46% of 330,000 active. AID 720580, 2013; calls by dose curve; tested in A549 cells; note: nearly all actives have a fitted effect of over 30% in size
HCMV inh: qHTS Assay for inhibitors of the human cytomegalovirus (HCMV); HFF cells, HCMV-luciferase reporter, 72 h; active compounds read low; activity change, negative = inhibition, % at 57.5 µM; 4.5% of 410,000 active; AID 1259415, 2018; in the data active = activity change below about -60%; inconclusive = no clear call, values can overlap the other calls; inactive = above about -39%
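Steps: HFFs plated, 16 h 37C; compounds added; HCMV-luciferase added to MOI 1 PFU/cell; 72 h 37C; OneGlo reagent, 5 min room temperature; luminescence read, normalized to controls.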
VACV mCherry inh: qHTS for Stage-Specific Inhibitors of Vaccinia Orthopoxvirus: mCherry Reporter Primary qHTS. Vaccinia virus mCherry reporter infection, fluorescence. Potency, µM (titrated, usually from 36.5 µM), most hits filed as inhibitors. 0.63% of 310,000 active. AID 720579, 2013; calls by dose curve; tested in A549 cells; note: nearly all actives have a fitted effect of over 35% in size
Large screens that a line does not name were inactive. Unless noted, calls come from the whole dose curve; as a rule, active = well fitted curve in the direction sought with a large enough effect; inconclusive = small, poorly fitted or top-dose-only effect, or another doubt; inactive = no such curve, though single readings can be large; an effect the other way counts as inactive or inconclusive.

COC(=O)C1=C(C)N(Cc2ccccc2)C(=NCCc2c[nH]c3ccccc23)N[C@H]1c1cccc(F)c1	VACV Venus inh 13µM, VACV mCherry inh inconclusive (no result: LmPK inh)
O=C(CN1CCN(S(=O)(=O)c2cccc(Br)c2)CC1)NCCc1cccs1	none (no result: LmPK inh, VACV Venus inh, VACV mCherry inh)
COc1cccc(OCCNc2cc(N3CCOCC3)ccc2[N+](=O)[O-])c1	VACV Venus inh inconclusive
C=CCNC(=O)[C@H]1N2C(=O)c3ccccc3C2SC1(C)C (stereo partly specified)	none
COc1ccc2cc(-c3cc(C(=O)O)c4ccccc4n3)ccc2c1	HCMV inh -61, VACV mCherry inh 10µM
CCOCCC(=O)Nc1ccc2c(c1)c(=O)n(C)n2Cc1cccc(C(F)(F)F)c1	HCMV inh -62 (no result: LmPK inh)
COc1ccc(NC(=O)/C(Cl)=C(/Cl)S(=O)Cc2ccccc2)cn1 (stereo unspecified)	VACV Venus inh 8.9µM, HCMV inh -100, VACV mCherry inh 7.1µM
COc1ccc(CN2CCN(Cc3ccc4ccccc4c3)CC2)cc1OC	HCMV inh -65
Cc1onc(-c2c(Cl)cccc2Cl)c1C(=O)N=C(N)N1CCCC1	none
Cc1ccc(NC(=O)CSc2nnc3ccc(-c4ccncc4)nn23)cc1	HCMV inh inconclusive (no result: LmPK inh)
O=C(Oc1ccc(Cl)c2cccnc12)N1CCCCCC1	HCMV inh -100
CCOC(=O)Nc1ccc2c(c1)C(=NO)c1ccccc1-2	VACV Venus inh inconclusive (no result: LmPK inh)
CC(Oc1ccc(Cl)cc1Cl)c1ccnc2nc(N3CCOCC3)nn12 (stereo unspecified)	HCMV inh -77
COc1cccc(Nc2sc(C(=O)c3ccc(Cl)cc3)c(N)c2C(=O)NCc2ccc(C)cc2)c1	VACV Venus inh inconclusive, HCMV inh -80, VACV mCherry inh inconclusive (no result: LmPK inh)
COc1ccc(C(=O)c2sc(Nc3cccc(OC)c3)c(C(=O)Nc3cccc(C)c3C)c2N)cc1	HCMV inh -70 (no result: VACV Venus inh, VACV mCherry inh)
CCOC(=O)C(C)Oc1cccc2c(=O)n(CC(=O)Nc3ccc4c(c3)OCCO4)ccc12 (stereo unspecified)	none
Cc1ccc(CN2CCN(/N=C/c3ccc(Cl)c([N+](=O)[O-])c3)CC2)cc1	none
O=C(Nc1ccc(Cn2cccn2)cc1)c1ccc(COc2ccc(Br)cc2)cc1	none
NC(=S)N/N=C/c1ccc2ccccc2c1	VACV Venus inh 1µM, VACV mCherry inh 0.355µM
COc1ccc(S(=O)(=O)N(C)C)cc1NC(=O)COC(=O)c1nc2nccc(C)n2n1	none (no result: VACV Venus inh, VACV mCherry inh)
COC(=O)c1c(C)oc2ccc(N(C(=O)c3ccncc3)S(=O)(=O)c3ccc(C)cc3C)cc12	VACV Venus inh inconclusive, HCMV inh -92.4
O=S(=O)(Cc1ccc(Cl)cc1)Nc1ccc(Cl)cn1	HCMV inh -101
COC(=O)C1=C(c2ccccc2OCc2ccccc2)C[C@@H]2CC[C@H]1N2C(=O)NCc1ccc([N+](=O)[O-])cc1	VACV Venus inh inconclusive (no result: LmPK inh)
COc1cccc(C(C(=O)NC2CCCCC2)N(CCN2CCOCC2)C(=O)C2COc3ccccc3O2)c1 (stereo unspecified)	none
COC(=O)c1nn(-c2ccc3c(c2)CCN3C(C)=O)cc1O	TbPYK inhibitor 18µM, LmPK inh 10µM, HCMV inh inconclusive (no result: VACV Venus inh, VACV mCherry inh)
COc1ccccc1Nc1c2c(nc3ccccc13)CCC2	HCMV inh -68.5, VACV mCherry inh inconclusive
O=C(CSc1nc(C2CC2)nc2ccccc12)N1CCCCC1	none
Cc1cc(N2CCN(c3ccc(F)cc3)CC2)nc(-c2ccccc2)n1	HCMV inh inconclusive (no result: VACV mCherry inh)
COC(=O)c1c(-c2ccccc2)noc1-c1ccccc1	none (no result: LmPK inh)
CCOc1ccccc1C1CC(=O)Nc2cc3c(cc21)OCO3 (stereo unspecified)	HCMV inh inconclusive (no result: TbPYK inhibitor, VACV Venus inh, VACV mCherry inh)
CCc1cccc2c(C(=O)C(F)(F)F)cn(CC(=O)N3CCOCC3)c12	none (no result: VACV Venus inh, VACV mCherry inh)
CCc1ccc(Nc2cc(C(=O)NCCCN3CCOCC3)c3ccccc3n2)cc1	HCMV inh inconclusive, VACV mCherry inh inconclusive
COC(=O)CN1C(C(=O)c2ccccc2)=C(OC(=O)c2ccc(C)cc2)c2ccccc2S1(=O)=O	none (no result: LmPK inh)
COc1ccc2ccccc2c1CN1CCN(Cc2ccccc2)CC1	HCMV inh -75
CC(=O)c1ccc(Nc2nc(C(N)Cc3ccc(Cl)cc3)cs2)cc1 (stereo unspecified)	VACV Venus inh inconclusive, VACV mCherry inh inconclusive (no result: LmPK inh)
Cc1cc(C)c2oc(C(=O)Nc3ccc(S(=O)(=O)N4CCCCC4)cc3)cc(=O)c2c1	none (no result: LmPK inh)
CC(C)(C)C1CCc2c(sc(NC(=O)c3cc(-c4ccc(F)cc4)on3)c2C#N)C1 (stereo unspecified)	none (no result: LmPK inh)
Cc1ccc(NC(=O)c2nc(S(=O)(=O)Cc3ccc(F)cc3)ncc2Cl)cc1C	VACV Venus inh inconclusive, HCMV inh -98.4 (no result: LmPK inh)
COc1ccc(NS(=O)(=O)c2cc(NC(=O)C3CC3)ccc2N2CCOCC2)cc1	HCMV inh inconclusive
COc1ccc(/C=C2/SC(=S)N(CCCC(=O)Nc3ccccc3C(=O)O)C2=O)cc1	none
O=C(Nc1ccc(Oc2cccnc2)cc1)C1CCN(Cc2cc(Cl)ccc2O)CC1	HCMV inh -82.8 (no result: VACV Venus inh, VACV mCherry inh)
O=S(=O)(/C=C/c1ccccc1)N1CCN(c2nc(-c3ccccc3)nc3ccccc23)CC1	none
CCCS(=O)(=O)NC(=O)C1(C)CCCN(C(=O)CCc2ccccc2)C1 (stereo unspecified)	HCMV inh -65.1 (no result: TbPYK inhibitor, LmPK inh, VACV Venus inh, VACV mCherry inh)
O=C(CSc1cccc2cccnc12)N1CCCC1	TbPYK inhibitor inconclusive, VACV Venus inh 11µM, HCMV inh inconclusive, VACV mCherry inh 11µM
Cn1c(-c2cccnc2)cc2cnc(Nc3ccc(OC(F)(F)F)cc3)cc21	HCMV inh -60.0 (no result: TbPYK inhibitor, LmPK inh, VACV Venus inh, VACV mCherry inh)
CC(C)(C)OC(=O)NNC1CC(=O)N(c2ccccc2F)C1=O (stereo unspecified)	HCMV inh -71.4
CCOc1ccccc1CNC(=O)c1ccc2c(c1)nc1n2CCCCC1	HCMV inh -67.6 (no result: LmPK inh)
COc1ccc(C(=O)N2CCN(CCc3ccccn3)CC2)cc1	none
CC(=O)c1ccc(S(=O)(=O)NC2CC2)cc1	none
CC(C)(C)c1ccc(OCCC(=O)Nc2cccc(S(=O)(=O)NC3=NCCCCC3)c2)cc1	HCMV inh -60.2 (no result: LmPK inh)
Cc1cc(C(=O)COc2ccc(C#N)cc2)c(C)n1-c1ccc2c(c1)OCO2	HCMV inh -65.7
COc1cccc(NC(=O)CCc2nc(-c3ccccc3F)no2)c1	none
NC(=O)C1CCN(c2ccc(S(=O)(=O)N3CCCCC3)cn2)CC1	none
Cc1ccc(SSc2cc(C)ccc2N)c(N)c1	TbPYK inhibitor inconclusive, HCMV inh -81 (no result: LmPK inh)
COc1ccc(N(CC(O)Cn2nnc3ccccc32)S(=O)(=O)c2ccc(C)cc2)cc1 (stereo unspecified)	HCMV inh -61.5
Cc1sc2ccc3sccc3c2[n+]1C	TbPYK inhibitor 8.91µM
O=C1c2cccc(OCc3ccc(F)cc3)c2CCN1Cc1ccc(F)cc1	VACV Venus inh inconclusive, HCMV inh -82.4, VACV mCherry inh inconclusive
CC(C)(C)c1cc[n+](C2=C([O-])c3ccccc3C(=O)/C2=N\S(=O)(=O)c2cccs2)cc1	VACV Venus inh inconclusive, HCMV inh -100, VACV mCherry inh inconclusive
